Each sequence was assayed against LCN1 (assay: pooled miR-30 sensor sort-seq; sequence = guide strand). Details: shRNA.
Note: reference of the scale not given here.

| Sequence | sensor-assay potency score (higher = more potent) |
| --- | --- |
| TCTCCGTGCTGAGTCCGCGGGC | -0.925 |
| ATTCATCTCAGGGAACTCCCTG | -0.0672 |
| TTGTTCTTGGGGTCTCTGCCCA | -0.515 |
| ATGCTCTCCGTGCTGAGTCCGC | -1.5 |
| ATCCTGAATCTCCTCGTCTGAG | -1.24 |
| TTCCAGGGTCGTGAGGGTCATG | -1.33 |
| TCCTGAATCTCCTCGTCTGAGG | -2.03 |

These sequences were tested against LECT2 in the same assay as above. Details: shRNA.

| Sequence | sensor-assay potency score (higher = more potent) |
| --- | --- |
| TTGACACAAAAACCTCTTCCAG | -1.04 |
| TCTCATTGGAAGACTTGCCAGC | -0.403 |
| ATTATTGATAGCATTCTTGTTT | -0.52 |
| TTCCAGATATTCGAACACCATT | -1.45 |
| ATGTAGAACATTTTGACACAAA | -1.54 |
| TTATTGATAGCATTCTTGTTTT | -1.1 |
| ATTGATAGCATTCTTGTTTTGA | -0.317 |
| TTTGAGCAGAGTACTGTCCACA | -0.808 |
| TATTCGAACACCATTATTGATA | -1.28 |
| TTGTATGCCAGGATAAACTTTC | -0.895 |
| TATGCCAGGATAAACTTTCTGC | -0.251 |
| TAATGTAGAACATTTTGACACA | -0.673 |

What follows are sequences tested against LEFTY1 in the same assay as above. Details: shRNA.

| Sequence | sensor-assay potency score (higher = more potent) |
| --- | --- |
| TAAACAATGACACATTGGGCTT | -1 |
| TCATAAGCCAGGAAGCCCGGGG | -0.504 |
| TCCAACGCCAGGAACCTGCCGG | -1.04 |
| TAGTCCCCAAGGTCCAGGGTGT | -1.02 |
| TTTGAGCTGCAGCTGCCGCAGC | -0.825 |
| TTACAAAGTCTTTATTATCTGG | -0.428 |
| TCCATAGTCCCCAAGGTCCAGG | -1.98 |
| TGACCAGCTCCTCCATGTCGGC | -1.7 |
| TTAGGTGAGGTAACTTGTCAGA | -0.87 |
| TATCTCCACATGTAAGTGCTTA | -0.789 |
| TTCTCGGCCCACTTCATCCCCT | -1.23 |
| TCTTTGAGCTGCAGCTGCCGCA | -1.36 |

These sequences were tested against LEKR1 in the same assay as above. Details: shRNA.

| Sequence | sensor-assay potency score (higher = more potent) |
| --- | --- |
| TTTCACAGTCAGCTCTTCCTGT | 0.514 |
| TTTAAGAGTGGTCACTTCCTGC | -0.157 |
| TTAGATTCTTCAGTGTACCGAG | 0.595 |
| TTGCTCTTCAAATTCAACCAAG | -1.09 |
| TTCTGCTTCAATCTTCTCCTTC | 0.505 |
| TTTCCTTTGAATTAGATTCTTC | 0.113 |
| TTGCTTTTCTTTCACAGTCAGC | -1.35 |
| TTGCAATTTTGTTTCTTCCTTA | 0.537 |
| TTAGATCTCTTGTAGCGCCTGT | 0.858 |

Source: the OligoGym collection
